Inconclusive results are not listed. Activity calls are given as the source filed them. Calls follow the shape of the dose curve; as a rule, active = well fitted cell-killing curve with a large enough effect; inconclusive = small, poorly fitted or top-dose-only effect, or effect the other way; inactive = no such curve, though single readings can be large or run the other way.
Test system: Es-2
Assay: Confirmatory qHTS for gynecologic anti-cancer compounds from libraries of approved drugs and bioactive compounds; also: nearly all actives have a fitted effect of over 55% in size
Details: gynecologic cancer cell panel viability, ATPlite luminescence, 48 h; series mostly up to 57.6 µM
How it was run: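 Viability is measured as ATP-dependent luciferase light using ATPlite, read 15 min after reagent addition at room temperature. Compounds, in DMSO, span 57.5 uM down to 0.977 nM over 11 threefold steps for 48 h.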
Potency is read from the fitted curve at half-maximal effect.

Row | Compound | Potency
1 | C[C@]12CC[C@H]3[C@@H](CCC4=CC(=O)CC[C@@H]43)[C@@H]1CC[C@@H]2OC(=O)CCc1ccccc1 | inactive
2 | C/C=C(/C)C(=O)O[C@H]1C(C)=C2[C@H]([C@@H]1OC(=O)CCCCCCC)[C@@](C)(OC(C)=O)C[C@H](OC(=O)CCC)[C@@]1(O)[C@H]2OC(=O)[C@@]1(C)O | 27.3 µM (active)
3 | CCN1CCN(C(=O)Cc2ccc(Nc3ncc(F)c(Nc4ccc(C(=O)Nc5ccccc5Cl)cc4)n3)cc2)CC1 | inactive
4 | O=C(O)Cc1ccccc1 | inactive
5 | CCOc1ccccc1-n1c(C(C)N2CCN(C(=O)COc3ccc(Cl)cc3)CC2)nc2ccccc2c1=O (centres undefined) | 3.43 µM (active)
6 | C=C(C)[C@H]1Cc2c(ccc3c2O[C@@H]2COc4cc(OC)c(OC)cc4[C@@H]2C3=O)O1 | 0.685 µM (active)
7 | C[C@H]1CCC/C=C/C2C[C@H](O)C[C@H]2[C@H](O)/C=C/C(=O)O1 (some centres undefined) | 0.485 µM (active)
8 | CCNC(=O)C[C@@H]1N=C(c2ccc(Cl)cc2)c2cc(OC)ccc2-n2c(C)nnc21 | 24.3 µM (active)
9 | CCC(=O)O[C@H]1CC[C@H]2[C@@H]3CCC4=CC(=O)CC[C@]4(C)[C@H]3CC[C@]12C | inactive
